# From PubChem BioAssay (NCATS)
# Inconclusive results are not listed. Active and inactive are the calls of the source. Calls come from the whole dose curve; as a rule, active = well fitted cell-killing curve with a large enough effect; inconclusive = small, poorly fitted or top-dose-only effect; inactive = flat fitted curve, though single readings scatter.
# Test: Cell Viability - LYMP2-007 (AID 979);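 note: cells exposed to compound for 24 h before reading; 0% = DMSO only and the negative end = 92 µM tetraoctylammonium bromide; nearly all actives have a fitted effect of over 60% in size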
# Settings: LYMP2-007 lymphoblastoid cell viability; series mostly up to 92.2 µM; activity change, negative = cytotoxicity: at the top concentration
# Excerpt: NIH Chemical Genomics Center [NCGC]
# NIH Molecular Libraries Screening Centers Network [MLSCN]
# National Institutes of Environmental Health Sciences [NIEHS]
# National Toxicology Program [NTP]
# We have developed a 1536-well cell-based assay for quantitative high throughput screening (qHTS) against a number of cell lines to determine in vitro cytotoxicity of small molecules. This particular assay uses a human lymphoblastoid cell line (LYMP2-007) purchased from Coriell Institute for Medical Research.
# NCGC Assay Protocol Summary:
# The CellTiter-Glo luminescent cell viability assay (Promega) is a homogeneous method to measure the number of viable cells in culture. The end point readout of this assay is based on quantitation of intracellular ATP, an indicator of metabolic activity, using the luciferase reaction. Luciferase catalyzes the oxidation of beetle Luciferin to oxyluciferin and light in the presence of ATP. The luminescent signal is proportional to amount of ATP present.
# Using the CellTiter-Glo luminescent cell viability assay, the amount of cellular ATP was measured in the lymphoblastoid cell line with complete culture medium following compound treatment for 24 hours. The assay was performed in opaque white Kalypsys 1536-well plates. In the screen, tetraoctylammonium bromide was used as positive control. Library compounds were measured for their ability to cause acute toxicity in the cell line, as reflected by a decrease in intracellular ATP levels, in a concentration-dependent manner. […] AC50 values were determined from concentration-response data modeled with the standard Hill equation.
# qHTS protocol for CellTiter Glo lymphoblastoid cellular assay
# [Step] [Parameter] [Value] [Description]
# 1. Reagent; 5 uL; 2500 lymphoblastoid cells/well
# 2. Time; 5 hr; 37 C incubation
# 4. Controls; 23 nL; Tetraoctylammonium bromide 6.4pM to 92 uM
# 5. Time; 24 hr; 37 C incubation
# 6. Reagent; 5 uL; CellTiter Glo reagent
# 7. Time; 30 min; Room Temperature
# 8. Detection; Luminescence; Viewlux plate reader
# Keywords: cell viability, cytotoxicity, lymphoblastoid cell line, luminescence, NTPHTS, NTPHTS_NCGC, NIEHS, DSSTox, MLSMR, MLSCN, NIH Roadmap, qHTS, NCGC
row,SMILES,"activity change, negative = cytotoxicity"
1,S=C([S-])NCCNC(=S)[S-].[Zn+2],-6.7% (inactive)
2,C/C(C=O)=C/c1ccccc1,-6.75% (inactive)
3,CC(C)CCOC(=O)/C=C/c1ccccc1,-2.01% (inactive)
4,C=Cc1ccccc1C=C,0.591% (inactive)
5,Nc1cccc([N+](=O)[O-])c1,-9.55% (inactive)
6,C=Cc1ccc(C=C)cc1,-6.37% (inactive)
7,C=CCn1c(=O)n(CC=C)c(=O)n(CC=C)c1=O,-14.5% (inactive)
8,CC1CCC2CC1C2(C)C (stereo not given),-0.223% (inactive)
9,CC(=O)c1ccccn1,-0.624% (inactive)
10,COc1ccc(OC)cc1,-5.32% (inactive)
11,CCCCCCCCCCCCOCC1CO1 (stereo not given),-8.02% (inactive)
12,CC(C)CO,-14.2% (inactive)
13,c1ccc2[nH]cnc2c1,3.14% (inactive)
14,CC(=O)CC(C)C,-2.42% (inactive)
15,c1ccsc1,8.23% (inactive)
16,Cc1ccc(CO)cc1,-8.46% (inactive)
17,NC(=O)c1cccc([N+](=O)[O-])c1,2.33% (inactive)
18,C=C(C)C(=O)OC,-4.11% (inactive)
19,FB(F)F,-5.7% (inactive)
20,Cc1cc(C(=O)O)ccc1[N+](=O)[O-],-6.72% (inactive)

row,SMILES,"activity change, negative = cytotoxicity"
1,O=C(O)c1ccccc1Cl,-8.11% (inactive)
2,CC(=O)c1ccc([N+](=O)[O-])cc1,-11.8% (inactive)
3,O=C(O)c1ccccc1[N+](=O)[O-],0.781% (inactive)
4,CCCC(Cl)CCCC(Cl)CCC(Cl)CCC(Cl)CCC(Cl)CCCC(Cl)CCC (stereo not given),-10.4% (inactive)
5,NS(=O)(=O)O,-5.62% (inactive)
6,Cc1cccc([N+](=O)[O-])c1C(=O)O,-10.2% (inactive)
7,c1ccc(Oc2ccccc2)cc1,-11.9% (inactive)
8,NC(N)=S,8.82% (inactive)
9,CC(C)N=C=NC(C)C,9.51% (inactive)
10,CCCOCC(C)O (stereo not given),10.2% (inactive)
11,N#Cc1ccccc1,-5.44% (inactive)
12,C=Cc1ccccn1,4.37% (inactive)
13,O=CNc1ccccc1,-2.43% (inactive)
14,Cc1cc(C)c(N)cc1C,-8.93% (inactive)
15,O=C(O)c1ccc(CO)o1,-8.94% (inactive)
16,C=C(C)C(=O)OCC(C)O (stereo not given),4.79% (inactive)
17,Cc1cccc(C)c1[N+](=O)[O-],-3.03% (inactive)
18,CSCCC=O,-4.21% (inactive)
19,CCOc1cc(OCC)c(C(C)=O)cc1OCC,13.3% (inactive)
20,O=C(O)/C=C/C(=O)O,0.104% (inactive)
